# Among all 53,000 sequences or so, about 3,700 (7%) were called active. The sample as a whole holds a higher share of actives than the screen did. Values without a mark were called inactive.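 How the source made its calls: active means gene knockdowns whose robust z-score for IL-1 alpha signal is at least 2 or at most -2, so actives lie on both sides; inactive means the rest.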
# Experiment: Components of the Cytosolic LPS Sensing Pathway: Gene Identification via Genome-wide siRNA Screen;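 further: robust z of the log signal after scaling to non-targeting control siRNA wells of the plate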
# Conditions: RAW264.7 macrophages, IL-1a HTRF, actives lie on both sides, screened at 100 nM (by protocol), cells primed 5 h with Pam3CSK4 first
# Outline: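 Three distinct siRNAs per gene were tested singly at 100 nM in RAW264.7 macrophages. Following Pam3CSK4 priming and 24 hour LipidA transfection, IL-1a secretion was read by HTRF.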
row,Sequence,z-score
1,GGGUUUUGAAACAUGCAGGTT against Cd44,-1.54
2,CCUUAGGAUCGUCUUAUUATT against Zic2,0.619
3,CCUGAAUUACAGGGACCAGTT against Znrd1,3.49 (active)
4,GGUGCAGUUUAAGAGAGAATT against Tmcc3,-0.224
5,UUGGUUCAACCUCAUCAUATT against Olfr869,2.07 (active)
6,GGCCUUUGCAUGCAAUAGUTT against Zfp119b,0.0596
7,GGGAGAACACAUCUACUGATT against Slamf6,-1.17
8,GGGAACAAAAACAUAAAAGTT against Otub2,-1.17
9,GGUUUUGGAAAAAGUGGAUTT against Chp1,-0.867
10,GGGAGAGAACGUGUUCUUCTT against P2rx6,-0.477
11,CCAACUGCACUGUCAAACUTT against Tbcc,-0.224
12,GCAGUUCACGCAGUGGAAGTT against Fam25c,1.3
13,GGUGUAACACUCAUUUAUCTT against Ifitm3,2.88 (active)
14,GGGUUUCUUGUUUCUUAGATT against Aldh6a1,-0.00669
15,GGACAGAUGGAAUAGUGAATT against Klra10,-0.657
16,GGAUUUUACAUUUCUACACTT against Tmprss15,2.14 (active)
17,GGACUUGGUGACUUACUUCTT against Smpdl3b,-1.42
18,GGAAGGCCCUAGAAAGGACTT against Gm5094,0.209
19,GCACUACCAAGGCGAUAACTT against Tspan18,-0.624
20,CCUAUAGCAAUGGCAGCAGTT against Pkn1,-1.66
21,CGCAGUCAAAUUUGAAAGUTT against Car5b,0.775
22,GCCACUCUAGCUCGUAUUGTT against Des,0.896

row,Sequence,z-score
1,CCAUCUAGUGCUGUAUUUCTT against Rnf215,0.67
2,GGAAUCGGUACUCUUCCACTT against Tcerg1l,0.26
3,GGUUUGAUCUCAUUUUCCUTT against Mcm4,2.92 (active)
4,CCUGGUGUUCGUGUACCUGTT against Cdk5r2,3.1 (active)
5,GGUGACCAGCAAGUCAUGCTT against Chrdl1,-0.663
6,CCAUUACAGGGUUUUUUAUTT against Slc37a3,-0.62
7,GGGUAUGAGCAUAAAAUAATT against Il16,-1.2
8,GGAGAACAAGAUCCUGGAGTT against Ccdc39,1.73
9,GCUGAAAUAGUUGCUAAAUTT against Usp6nl,0.443
10,GGAUCUCGAGUCUCAUCUCTT against Ccdc166,0.851
11,GGCUGGUCUCCAAACCCAATT against F13b,0.229
12,GCUUUGUGAUGGAUUACUATT against Ccl4,1.85
13,GACAGCAACGUGAAAUUAGTT against Xlr,-0.828
14,CCUGGAAUGUAUUUGUUAUTT against Nkain2,0.0256
15,GGCACACUUGAGAAGACACTT against Cul5,-0.601
16,GGGUUCUGCAUGUUGAUUCTT against Chm,-0.853
17,GGAAGAACCACCACAAACUTT against Cstdc2,-0.0281
18,GCCACUUCCGGUCAACUAUTT against Cog1,0.801
19,GGGCUCUACUAUUUUUUUUTT against Polh,-2.68 (active)
20,GGAAGAUAAAUGUCACAAATT against AA792892,0.392
21,CCUAAUCUAGAGCAACACATT against Ankrd34c,-1.67
22,GCCUAUGGGUCAUUUCAAATT against Dock11,-0.968

row,Sequence,z-score
1,CCGAGACAUAUACAAAGGATT against Klkb1,-0.36
2,CCUUCAUUGUGAUUGACAUTT against Ptpn11,-0.55
3,CCAGCAAAUAUCCUAGUAATT against Cdk19,0.111
4,UGGCCACGACCCUGAACUUTT against Ghrhr,0.56
5,GGAUUUCCUUGGUUCUUUUTT against Mylip,0.145
6,GGAGACCAAAAUUUCUUGGTT against Sox9,0.0192
7,GCAAAUCCCAUGAACAGCUTT against Nvl,-2.55 (active)
8,GCAACCUGUCAUUUUGUGATT against Olfr1134,-1.74
9,CCUUUCAUACCUUAGGUUATT against Slc25a44,-0.42
10,GGCUAAGCUGAAGAAGCACTT against Fam219b,-0.326
11,GGACAACUAUGAAUUAGUGTT against Pfkp,-0.801
12,GGAAGAAGACACAAAAAAUTT against Rcan3,3.53 (active)
13,GGGAACUUCCUUGAGAAGATT against Mgat4d,0.654
14,GGAUCAUGAGAAUAUCAUCTT against P4hb,0.816
15,GGAUAUGCUGAGGUGGUGGTT against Cpsf7,-1.07
16,GCUCGUUUGUGUAUAAGGATT against 4930503L19Rik,0.276
17,GCAGUCUUCCCUCAUCCUUTT against Cox8a,1.74
18,GGUGGUGAUUCACCUCCAATT against Tnfrsf12a,-2.23 (active)
19,GGAGCUGGACAAGUUCAUGTT against Clrn1,-0.994
20,GGAAGUCCACGAAACUAAATT against Prl3d1,0.359
21,CGGGCAUGAUGAAUCGAUGTT against Ldhd,1.83
22,CCGUGGGUUUUUUGAAUCUTT against Slc6a1,2.63 (active)

row,Sequence,z-score
1,CGACAGAGGAAAACAUAAATT against St13,-2.55 (active)
2,GGAAAUGUGGAGAGAAAAUTT against P2ry4,1.02
3,CCACUUUAGCUCCUUUAAGTT against Tet3,-0.438
4,GGUUUGUGUCUAAGGAAUUTT against Klhdc7a,-0.203
5,GGCUGUGUUGUCGAUUUCCTT against Nkain3,0.351
6,CGAAGAGAGCUGCAUUAAATT against BC049715,-1.37
7,GCCAACCCUGAAAACCCUUTT against Gc,-2.54 (active)
8,GCUUCACUCCACCUUUCAGTT against Prkcg,0.767
9,GGAUUUGAGGUUCAUAUAATT against Cdk20,-2.48 (active)
10,GGUUUCCAGUAAGAUCUUATT against Mdn1,2.21 (active)
11,GGAGUAUGUGGAAUGUCUATT against Creb3l1,-0.903
12,CCCAGGAACUAUGAGUUGUTT against Rnf31,-1.87
13,CCAGCUGUGUAACACUACCTT against Gfi1,1.08
14,CCUCCAUUGAUACUCAAGUTT against Pycr1,0.0219
15,GGAAAUUCACACAGAUGAATT against Mtmr12,-1.27
16,GCCGGCUGUAUUCAGUACGTT against Hoxc9,3.06 (active)
17,GCAGGUUAAGUAGCUGACATT against Dync1li2,-2.37 (active)
18,GGAAACCGUUCUCAUUAAATT against Mrpl30,0.599
19,GGAUCAAUUGACCACAAACTT against Magi3,0.164
20,AGCAGAAAAAGGAAGGCCATT against Xlr3c,0.733
21,GGUAUACCACUAUUCUCACTT against Olfr649,0.705
22,GGACUACAUGGAUGCCAUGTT against Prkrip1,0.482

row,Sequence,z-score
1,GGAAUUUUCUACAUGUGUGTT against Lim2,-2.12 (active)
2,GGACCAAGCCACCAAAACUTT against Vmn1r78,-2.28 (active)
3,GCUUCAAGUCAACUUAGUCTT against Hal,1.24
4,GGUGAAGCAGUUUGACUUCTT against Rbm18,0.0154
5,GGGUGUACAGGAUUUCCACTT against Nfyc,0.0255
6,CCUAAUGUACACUAACUAUTT against Hsd17b14,1.84
7,GGCUGUUUCCAAAAAGAAGTT against H1f5,-1.14
8,GGUAGAACUUAUUGUGGACTT against Ly6f,-0.692
9,GGCGACAUGAAAGAAGGCATT against Klk6,2.61 (active)
10,GCACUUUCCUUUAUUGUGUTT against Fam117a,-1.41
11,GAGAAUGAGUUCUGCCCAGTT against Lhb,2.24 (active)
12,GCUUGAAGUCUCUUGCUGGTT against Nhlrc2,3.53 (active)
13,CCCGUCCCAUCCAUUAUUUTT against Zfp787,-1.19
14,GCGAACUCGGGAAACAACUTT against Rnf4,-0.0525
15,GGAGCUUCUCAUGACCUUUTT against Mettl21e,0.307
16,GGCAUGAAUCAGUCUAUGGTT against Olfr1308,0.656
17,CCACUGUGCAAGAAGCACGTT against Ldb3,-0.129
18,GCCUGAUAGUGCAGAAACATT against Rabl2,-0.233
19,CCGUUGAUAUCCACAUGAATT against Plod3,1.97
